Measurements taken from PubChem BioAssay (Tox21).
Where “and” joins values, the source holds several entries; their conditions need not be identical. Identical values can stand only once. Inconclusive results are not listed. Entries that show only a call come without a potency. Some compounds were tested as several samples or in several runs, with calls that do not always agree. Calls of active or inactive are those of the source. The call rests on the fitted dose curve.

How the values were obtained:
[1] = biological target: Acetylcholinesterase (Homo sapiens) (UniProt P22303); assay: Acetylcholinesterase (AChE) small molecule antagonists: colormetric cell-based qHTS assay (AID 1347395); further: nearly all actives have a fitted effect of over 30% in size
Sequence of Acetylcholinesterase (Homo sapiens) (P22303 whole entry, looked up): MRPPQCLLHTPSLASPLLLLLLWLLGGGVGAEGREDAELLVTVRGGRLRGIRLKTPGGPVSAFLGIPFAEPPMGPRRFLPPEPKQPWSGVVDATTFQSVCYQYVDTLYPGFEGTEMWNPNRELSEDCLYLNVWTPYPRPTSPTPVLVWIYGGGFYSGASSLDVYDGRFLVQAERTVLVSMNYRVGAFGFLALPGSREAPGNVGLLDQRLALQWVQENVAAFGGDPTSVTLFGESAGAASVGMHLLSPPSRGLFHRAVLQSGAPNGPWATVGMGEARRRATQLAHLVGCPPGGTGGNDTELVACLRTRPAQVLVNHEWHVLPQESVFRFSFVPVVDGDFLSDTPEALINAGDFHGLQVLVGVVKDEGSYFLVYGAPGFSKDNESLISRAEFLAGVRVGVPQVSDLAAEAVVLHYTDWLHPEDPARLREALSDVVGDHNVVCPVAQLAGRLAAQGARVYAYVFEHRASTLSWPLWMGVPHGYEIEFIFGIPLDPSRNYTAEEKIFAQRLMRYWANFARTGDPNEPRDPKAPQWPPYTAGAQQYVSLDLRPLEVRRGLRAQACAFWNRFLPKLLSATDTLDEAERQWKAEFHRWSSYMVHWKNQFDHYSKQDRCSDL
How it was run: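 Cells (SH-SY5Y, 2,000 per well) are seeded and left overnight at 37 C. Compound is added for 30 min, then DTNB and acetylthiocholine for a further 90 min at 37 C before absorbance-based thiocholine detection.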

[2] = biological target: Acetylcholinesterase (Homo sapiens) (UniProt P22303); assay: Acetylcholinesterase (AChE) small molecule antagonists: enzyme-based qHTS assay (AID 1347397); details: Potency: AChE enzyme activity inhibition; outcome: AChE enzyme activity inhibition; further: nearly all actives have a fitted effect of over 55% in size; further: potency means the concentration at half of the fitted maximal effect
How it was run: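 Absorbance-based detection of thiocholine with DTNB served as the read-out. Recombinant human AChE was exposed to compound for 30 min at RT before a 10 min RT incubation with acetylthiocholine.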

[3] = biological target: Acetylcholinesterase (Homo sapiens) (UniProt P22303); assay: Acetylcholinesterase (AChE) small molecule antagonists: fluorescence cell-based qHTS assay (AID 1347398); details: Potency: AChE activity; outcome: AChE activity; further: nearly all actives have a fitted effect of over 50% in size; further: potency means the concentration at half of the fitted maximal effect
How it was run: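 Fluorimetric cell-based assay: intact SH-SY5Y cells, 30 min compound preincubation at 37 C, acetylthiocholine substrate with thiol probe Thiolite Green, 40 min RT development, fluorescence 490/520 nm.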

[4] = biological target: Acetylcholinesterase (Homo sapiens) (UniProt P22303); assay: Acetylcholinesterase (AChE) small molecule antagonists: enzyme-based qHTS assay with human liver microsomes (AID 1347399); details: Potency: qHTS inhibition; outcome: qHTS inhibition; further: nearly all actives have a fitted effect of over 60% in size
How it was run: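 Recombinant human AChE (50 mU/mL in the enzyme mix) and human liver microsomes (0.25 mg/mL final) were preincubated with compound and NADPH (0.25 mg/mL final) for 30 min at 37 C. Acetylthiocholine/DTNB was then added; thiocholine was read colorimetrically after 10 min at room temperature.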

SMILES | Potency [1] | Potency [2] | Potency [3] | Potency [4] | activity, negative = inhibition [1] | activity change, negative = inhibition [2] | activity change, negative = inhibition [3] | activity change, negative = inhibition [4]
CN1C(C(=O)Nc2ccccn2)=C(O)c2ccccc2S1(=O)=O | inactive | inactive | inactive | inactive |  |  |  | 
OCCN1C[C@H](O)[C@@H](O)[C@H](O)[C@H]1CO | inactive | inactive | inactive | inactive |  |  |  | 
CCC(C(=O)NC(N)=O)c1ccccc1 (centres undefined) | inactive | inactive | inactive | inactive |  |  |  | 
CCCCCCCCCCC=CC1CC(=O)OC1=O (centres undefined) | inactive | inactive | inactive | inactive |  |  |  | 
C[C@H]1C[C@H]2[C@@H]3CCC4=CC(=O)C=C[C@]4(C)[C@@]3(Cl)[C@@H](O)C[C@]2(C)[C@@]1(O)C(=O)CO | inactive | inactive | inactive | inactive |  |  |  | 
c1ccc(OCCOc2ccccc2)cc1 | inactive | inactive | inactive | inactive |  |  |  | 
Cc1cc(C(C)(C)C)c(O)c(C)c1Cn1c(=O)n(Cc2c(C)cc(C(C)(C)C)c(O)c2C)c(=O)n(Cc2c(C)cc(C(C)(C)C)c(O)c2C)c1=O | inactive | inactive | inactive | inactive |  |  |  | 
S=C(S)NCCNC(=S)S | inactive | inactive | inactive | inactive |  |  |  | 
CC(=O)c1cc2ccccc2s1 | inactive | inactive | inactive | inactive |  |  |  | 
CCOC(=O)[C@H](CCc1ccccc1)N[C@@H](C)C(=O)N1C(=O)N(C)C[C@H]1C(=O)O | inactive | inactive | inactive | inactive |  |  |  | 
N[C@H](Cc1c[nH]c2ccccc12)C(=O)O | inactive | inactive | inactive | inactive |  |  |  | 
Nc1nc(N)c2nc(CNc3ccc(C(=O)N[C@@H](CCC(=O)O)C(=O)O)cc3)cnc2n1 | inactive | inactive | inactive | inactive |  |  |  | 
Cc1cc(O)c2c(c1)C(=O)c1cc(O)cc(O)c1C2=O | inactive | inactive | 15.5 µM (active) and inactive | inactive |  |  |  | 
C1CC(COCC2CO2)CCC1COCC1CO1 (centres undefined) | inactive | inactive | inactive | inactive |  |  |  | 
O=C(O)c1ccco1 | inactive | inactive | inactive | inactive |  |  |  | 
CCn1c2ccccc2c2cc(N)ccc21 | inactive | inactive | inactive | inactive |  |  |  | 
CC(=O)OC1CCC(C(C)(C)C)CC1 (centres undefined) | inactive | inactive | inactive | inactive |  |  |  | 
CCCCCC1=CCCC1=O | inactive | inactive | 22.9 µM (active) and inactive | inactive |  |  |  | 
c1ccc(CCc2ccccc2)cc1 | inactive | inactive | inactive | inactive |  |  |  | 
O=S(=O)(O)CC(O)CCl (centres undefined) | inactive | inactive | inactive | inactive |  |  |  | 
O=c1cc(-c2ccccc2)oc2ccccc12 | inactive | inactive | inactive | inactive |  |  |  | 

SMILES | Potency [1] | Potency [2] | Potency [3] | Potency [4] | activity, negative = inhibition [1] | activity change, negative = inhibition [2] | activity change, negative = inhibition [3] | activity change, negative = inhibition [4]
NCCS(=O)(=O)O | inactive | inactive | inactive | inactive |  |  |  | 
OC[C@@H](O)[C@H](O)[C@H](O)[C@@H](O)CO | inactive | inactive | inactive | inactive |  |  |  | 
CC(C)(c1cc(Br)c(O)c(Br)c1)c1cc(Br)c(O)c(Br)c1 | inactive | 39.8 µM (active) and 70.8 µM (active) and 67.2 µM (active) | inactive | inactive |  |  |  | 
CN1CCN(N)CC1 | inactive | inactive | inactive | inactive |  |  |  | 
CCC(=O)OC(C)(C)C1CC=C(C)CC1 (centres undefined) | inactive | inactive | inactive | inactive |  |  |  | 
CCCCCCCCCCCC(=O)OC | inactive | inactive | inactive | inactive |  |  |  | 
CCCCCCCCCCC(=O)O | inactive | inactive | inactive | inactive |  |  |  | 
CCN1CCN(C(=O)N[C@@H](C(=O)N[C@@H]2C(=O)N3[C@@H]2SC(C)(C)[C@H]3C(=O)O)c2ccccc2)C(=O)C1=O | inactive | inactive | inactive | inactive |  |  |  | 
CCOc1ccc(NC(=O)CC(C)=O)cc1 | inactive | inactive | inactive | inactive |  |  |  | 
CC(C)c1cccc(C(C)C)c1 | inactive | inactive | inactive | inactive |  |  |  | 
CC1=C(C)C(=O)C(C(CCCCCC(=O)O)c2ccccc2)=C(C)C1=O (centres undefined) | inactive | inactive | inactive | inactive |  |  |  | 
CCOC(=O)CCC(=O)OCC | inactive | inactive | inactive | inactive |  |  |  | 
CCCCCCCCCCCCCCCCC(=O)O | inactive | inactive | inactive | inactive |  |  |  | 
CC(C)(CO)COC(=O)C(C)(C)CO | inactive | inactive | inactive | inactive |  |  |  | 
O=S(=O)(O)c1ccc2nc(-c3ccccc3)[nH]c2c1 | inactive | inactive | inactive | inactive |  |  |  | 
CN(C)C(=O)NC1(c2ccccc2)CCN(CCC[C@]2(c3ccc(Cl)c(Cl)c3)CCCN(C(=O)c3ccccc3)C2)CC1 |  |  |  |  | -4.11% [at 23.6 µM] (inactive) | 0.197% [at 23.6 µM] (inactive) | -16% [at 23.8 µM] (inactive) | 4.25% [at 23.6 µM] (inactive)
CCOC(=O)CCC(C)=O | inactive | inactive | inactive | inactive |  |  |  | 
NCCCC[C@H](N[C@@H](CCc1ccccc1)C(=O)O)C(=O)N1CCC[C@H]1C(=O)O | inactive | inactive | inactive | inactive |  |  |  | 
CCN1CCC[C@H]1CNC(=O)c1c(O)c(Cl)cc(Cl)c1OC | inactive | inactive | inactive | inactive |  |  |  | 
Clc1ccc2c(Cl)ccnc2c1 | inactive | inactive | inactive | inactive |  |  |  | 
